# A selection: hits, their analogues and other compounds. The true share with any hit is near 2.4%.
# WRN inhibitor = qHTS for Inhibitors of WRN Helicase | Bifunctional 3'-5' exonuclease/ATP-dependent helicase WRN (Homo sapiens), Q14191 | WRN helicase unwinding, fluorescent forked duplex, kinetic | Potency, µM (top dose mostly 114 µM), for the others: top-dose activity change, negative = inhibition, hits mostly inhibitors | 360,000 tested, 0.46% active | AID 651768, 2012; also: % is scaled to controls: 0 for no effect and ±100 for the full control effect; nearly all actives have a fitted effect of over 55% in size
#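 Fluorescence dequenching readout, ex 525 nm/em 598 nm, kinetic mode: forked duplex DNA (100 nM final) with adjacent fluorophore and quencher unwound by WRN (20 nM final) with 2 mM ATP. Compound preincubation 15 min, room temperature.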
# FEN1 inhibitor = qHTS Assay for the Inhibitors of Human Flap endonuclease 1 (FEN1); Recombinant FEN1 flap cleavage, fluorescence, 15 min; Potency, µM (highest dose often 114 µM), for the others: top-dose activity change, negative = inhibition, hits mostly inhibitors; 390,000 tested, 0.35% active; AID 588795, 2011; also: % is scaled to controls: 0 for no effect and ±100 for the full control effect; nearly all actives have a fitted effect of over 65% in size
#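 Potency values derive from four-parameter Hill fits of normalized qHTS data. The reaction used 10 nM FEN1 preincubated 15 min at room temperature with compound, then 50 nM DNA substrate, read at 0 and 15 min.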
# Pol eta inh = qHTS for Inhibitors of Polymerase Eta | DNA polymerase eta (Homo sapiens), Q9Y253 | recombinant Pol eta, fluorescent DNA replication assay | Potency, µM (series often up to 114 µM), inactives show top-dose activity change, negative = inhibition, hits mostly inhibitors | 390,000 tested, 1.2% active; also: % is scaled to controls: 0 for no effect and ±100 for the full control effect
# Target sequence (Q9Y253 whole entry, looked up): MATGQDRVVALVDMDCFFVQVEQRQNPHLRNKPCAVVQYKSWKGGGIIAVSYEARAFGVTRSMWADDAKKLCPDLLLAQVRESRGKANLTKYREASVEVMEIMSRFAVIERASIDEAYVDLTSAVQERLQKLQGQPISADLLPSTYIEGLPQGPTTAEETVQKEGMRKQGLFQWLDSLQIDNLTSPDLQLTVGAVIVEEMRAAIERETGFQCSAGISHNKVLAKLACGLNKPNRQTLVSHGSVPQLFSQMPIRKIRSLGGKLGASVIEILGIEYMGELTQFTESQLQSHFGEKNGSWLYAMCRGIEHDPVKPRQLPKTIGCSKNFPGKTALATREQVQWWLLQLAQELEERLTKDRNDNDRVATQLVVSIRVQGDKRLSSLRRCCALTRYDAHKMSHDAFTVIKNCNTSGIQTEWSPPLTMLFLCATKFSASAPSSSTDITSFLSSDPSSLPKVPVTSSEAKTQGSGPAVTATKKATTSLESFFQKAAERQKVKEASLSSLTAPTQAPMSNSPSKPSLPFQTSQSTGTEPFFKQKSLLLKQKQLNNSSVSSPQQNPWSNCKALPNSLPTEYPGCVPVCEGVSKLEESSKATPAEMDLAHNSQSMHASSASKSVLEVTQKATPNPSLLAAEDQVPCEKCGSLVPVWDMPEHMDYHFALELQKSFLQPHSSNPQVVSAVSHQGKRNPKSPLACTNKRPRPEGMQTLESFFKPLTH
#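 Fluorescent replication assay: 50 nM final substrate added after a 15 min room-temperature compound preincubation with 10 nM enzyme. Signal taken at 0 min and again at 10 min.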
# Pol iota inh = qHTS for Inhibitors of Polymerase Iota | AID 588590, 2011 | Potency, µM (doses to about 115 µM), inactives show at the top dose activity, negative = inhibition, hits mostly inhibitors | Pol iota fluorescent replication assay, 10 min | DNA polymerase iota (Homo sapiens), Q9UNA4 | 390,000 tested, 1% active
#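 Pol iota at 10 nM preincubated 15 min with compounds at room temperature; reaction started with fluorescent substrate, 50 nM final. Fluorescence read kinetically at 0 and 10 min; buffer-only wells as negative control.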
# POLK inh = qHTS for Inhibitors of Polymerase Kappa; Potency, µM (highest dose often 107 µM), for inactives: top-dose activity, negative = inhibition, usual class: inhibitors; AID 588579, 2011; 400,000 tested, 0.53% active; DNA polymerase kappa (Homo sapiens), Q9UBT6; purified Pol kappa, fluorescent DNA synthesis assay, 10 min; also: % is scaled to controls: 0 for no effect and ±100 for the full control effect
#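 Pol kappa 10 nM + cpd, 15 min RT; start w/ substrate 50 nM final; fluorescence kinetic read, 0 and 10 min. Neg ctrl: buffer, no enzyme.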
# Pol beta inh = qHTS Assay for Inhibitors of DNA Polymerase Beta; P06746; Potency, µM (doses to about 114 µM), for inactives: top-dose activity change, negative = inhibition, most hits filed as inhibitors; Pol beta primer extension/strand displacement, fluorescence kinetic; 340,000 tested, 1.3% active; also: % is scaled to controls: 0 for no effect and ±100 for the full control effect
#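 Kinetic readout of DNA synthesis with strand displacement by Pol beta. Compound and 10 nM enzyme sit 15 min at room temperature; 50 nM substrate starts the reaction, read immediately and at 10 min.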
# Active calls of the source: *; ? = inconclusive; . = no result shown; ! = a repeat was not active; [ ] = remark or other dose. Calls follow the shape of the dose curve; as a rule, active = well fitted curve in the direction sought with a large enough effect; inconclusive = small, poorly fitted or top-dose-only effect, or another doubt; inactive = no such curve, though single readings can be large; an effect the other way counts as inactive or inconclusive. Potency is read from the fitted curve at half-maximal effect.
SMILES,WRN inhibitor,FEN1 inhibitor,Pol eta inh,Pol iota inh,POLK inh,Pol beta inh
O=c1c2ccccc2nc(CSc2ncnc3nc[nH]c23)n1-c1ccccc1Cl,-8%,3%,-2%,-16%,-12%,40µM*
COc1ccc(C(=O)C2CCCN(Cc3ccon3)C2)c(OC)c1 (stereo unspecified),-6%[57.1 µM],-11%,?,89µM*,?,0%
O=C(CCl)c1ccc(Oc2ccc(C(=O)CCl)cc2)cc1,.,.,.,.,-9%[19.4 µM],.
CCN1C[C@@]2(COC)CCC(OC)[C@]34C5C[C@]6(O)[C@@H](OC)C[C@](OC(C)=O)(C([C@H](OC)C23)[C@H]14)C5[C@H]6OC(=O)c1ccc(OC)cc1 (stereo partly specified),.,.,.,.,15%[60.1 µM],.
CC1=CC(=O)c2c(O)cccc2C1=O,.,.,.,.,10µM*!,.
COCCCn1c(N)c(C(=O)Nc2ccccc2)c2nc3ccccc3nc21,-19%,-16%,-18%,14µM*,-5%,4%
CN1C(=O)C(Cc2ccc(OCc3ccccc3)cc2)C(=O)N(C)C1=O,9%,11%,-6%,44%,7%,-1%
CC(C)Oc1cccc(C(=O)C2CCCN(Cc3ccon3)C2)c1 (stereo unspecified),-11%,-13%,-17%,34%,-6%,0%
CCOC(=O)c1cc(C)sc1/N=C/C1C(=O)NC(=S)NC1=O,50µM*,-9%,12%,?,-26%,-18%
O=C1OC(c2cc(I)c(O)c(I)c2)(c2cc(I)c(O)c(I)c2)c2ccccc21,.,.,.,.,3.5µM*,.
COC1C(OC(=O)c2ccc(C)[nH]2)C(O)C(Oc2ccc3c(O)c(NC(=O)c4ccc(O)c(CC=C(C)C)c4)c(=O)oc3c2Cl)OC1(C)C (stereo unspecified),-32%,-10%,?,-22%,-17%,45µM*
COc1cc(C=C(C#N)C#N)cc(O)c1O,.,.,11µM*,?,.,-11%[57.1 µM]
O=C1NC(=S)N(c2ccccc2F)C(=O)/C1=C\c1cccs1,50µM*,-6%,-3%,?,-10%,5%
CCOc1ccc(N2C(=O)/C(=C/c3ccco3)C(=O)NC2=S)cc1,11µM*,?,-101%,-96%,1.6µM*,13µM*
O=Cc1c(C(=O)O)n(Cc2ccc(Cl)cc2)c2ccccc12,-19%,4%,50µM*,?,-16%,?
COc1ccc2c(c1)[C@@]13CCCCC1[C@@H](C2)N(C)CC3 (stereo partly specified),.,.,.,.,-2%[60.1 µM],.
CCN(CC)c1ccc(/C=C2/C(=O)NC(=O)N(CC3CCCO3)C2=O)cc1 (stereo unspecified),-34%,?,3%,?,-2%,19%
Clc1ccccc1-c1cncnc1NCCc1cnc[nH]1,.,.,.,.,7%[60.1 µM],.
C[C@H](NC(=O)[C@@H](N)Cc1ccc(O)cc1)C(=O)NCC(=O)N(C)[C@@H](Cc1ccccc1)C(=O)N[C@H](CO)CCS(C)=O (stereo partly specified),.,.,.,.,-3%[19.4 µM],.
Cc1ccc(/C=C2/C(=O)NC(=O)N(C)C2=O)cc1,?,1%,-5%,59%,-3%,24%
COc1cc2c(cc1OC)-c1c(OC)c(OC)cc3c1[C@H](C2)[N+](C)(C)CC3,-7%,-22%,-1%,?,-35%,50µM*
CC[C@]1(O)CC(O[C@@H]2CC(N(C)C)C(O)C(C)O2)c2c(cc3c(c2O)C(=O)c2c(O)cccc2C3=O)C1C(=O)OC (stereo partly specified),.,.,.,.,6.3µM*,.
CC[C@@]1(O)CC(O)c2c(cc3c(c2O)C(=O)c2c(O)ccc(O)c2C3=O)C1C(=O)OC (stereo partly specified),.,.,.,.,25µM*,.
COC(=O)c1c(-c2ccc(Cl)cc2)noc1N1CCN(c2ccc(C(C)=O)cc2)CC1,.,-2%,-19%,22%,0%[60.1 µM],-8%
CCC1CN2CCC1CC2C(O)c1ccnc2ccccc12 (stereo unspecified),.,.,.,.,-9%[19.4 µM],.
SMILES,WRN inhibitor,FEN1 inhibitor,Pol eta inh,Pol iota inh,POLK inh,Pol beta inh
O=C1NC(=O)N(Cc2cccs2)C(=O)/C1=C/c1ccc(N2CCOCC2)cc1,56µM*,5%,4%,118%,-7%,-6%
Cc1cc(/C=C2/C(=O)NC(=O)N(Cc3ccco3)C2=O)c(C)n1-c1ccccc1O,-11%[11.6 µM],0%,50µM*,45µM*,-33%,28µM*
CN[C@H](CC(C)C)C(=O)N[C@H]1C(=O)N[C@@H](CC(N)=O)C(=O)N[C@@H]2C(=O)N[C@H]3C(=O)N[C@H](C(=O)N[C@H](C(=O)O)c4cc(O)cc(O)c4-c4cc3ccc4O)[C@H](O)c3ccc(c(Cl)c3)Oc3cc2cc(c3O[C@@H]2O[C@H](CO)[C@@H](O)[C@H](O)[C@@H]2O[C@H]2C[C@](C)(N)[C@H](O)[C@H](C)O2)Oc2ccc(cc2Cl)[C@H]1O,.,?,.,.,0%[60.1 µM],.
O=C1NC(=S)NC(=O)C1=Cc1c(Cl)cccc1Cl,56µM*,1%,-4%,17%,-13%,.
CN1CCN(S(=O)(=O)c2cccc(C(=O)N3CCN(c4ccccc4F)CC3)c2)CC1,-10%,-9%,-21%,?,-10%,.
CC(=O)Nc1cc([As](=O)(O)O)ccc1O,2%,-1%,-13%,?,-15%,-4%
C[C@H]1C[C@H](C)C(=O)[C@@H]([C@H](O)CC2CC(=O)NC(=O)C2)C1,.,.,.,.,-4%[19.4 µM],.
COc1cccc(CNC(=O)c2cccc(S(=O)(=O)N3CCN(C)CC3)c2)c1,?,7%,-11%,-18%,-1%,35%
N#CC(=Cc1ccc(O)c(O)c1)C(N)=S,.,.,3.2µM*,6.3µM*,.,2.8µM*
Cc1cccc(N2C(=O)NC(=O)/C(=C/c3cc4c(cc3[N+](=O)[O-])OCO4)C2=O)c1,50µM*,-33%,-9%,?,89µM*,0%
c1ccc2c(c1)[nH]c1cnccc12,2%,-5%,-16%,18%,3%,34%
O=[N+]([O-])c1ccc(NCc2ccccc2)c2nonc12,-1%,-15%,-25%,32µM*,-26%,1%
CCOC(=O)COc1ccc(/C=C2\C(=O)NC(=S)N(c3ccc(OC)cc3)C2=O)cc1OC,-4%,-19%,-9%,-12%,7%,-21%
O=C1NC(=O)C(=Cc2cc3c(cc2[N+](=O)[O-])OCO3)C(=O)N1,71µM*,15%,-8%,?,-5%,-26%
O=C1NC(=O)C(=Cc2csc3ccccc23)C(=O)N1,-18%,?,8%,?,-3%,11%
O=c1[nH]c(=S)n(-c2ccccc2F)c(O)c1C=NCc1ccco1,2%,-1%,-1%,8%,3%,13%
Oc1cc[c]([Hg][Cl])cc1,.,.,.,.,0%[19.4 µM],.
